# ± gives the standard deviation of the averaged measurements.
# What was measured:
# Assay in all cases: promoter activity interaction Z-score (Lux/OD deviation from empty-vector control); higher = stronger promoter induction by the compound
# [1] = system: E. coli BW25113 acrABp lux reporter
# Procedure, shortened: (§1)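 Four 1:2 dilutions of each compound were tested in biological duplicates on E. coli BW25113 carrying low-copy luxCDABE promoter reporters, either wild type or deleted for one of three genes. Cultures of 40 µl LB Lennox in 384-well plates were kept at 37°C and read for OD600 and luminescence every 30 min for 12 h. Integration windows were 0–8 h for wild type and 1–9 h for deletion strains, and wells under 10% of the median growth value were discarded. The score is a Z-transformed residual of growth-normalised luminescence relative to a control fit.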
# [2] = system: E. coli BW25113 marRABp lux reporter
# Procedure, shortened: as §1
# [3] = system: E. coli BW25113 micFp lux reporter
# Procedure, shortened: as §1
# [4] = system: E. coli BW25113 ompFp lux reporter
# Procedure, shortened: as §1
# [5] = system: E. coli BW25113 robp lux reporter
# Procedure, shortened: as §1
# [6] = system: E. coli BW25113 soxSp lux reporter
# Procedure, shortened: as §1
# [7] = system: E. coli BW25113 tolCp lux reporter
# Procedure, shortened: as §1
# [8] = 0.53 µg/ml, genetic background: wild type
# [9] = 0.53 µg/ml, genetic background: ΔmarA
# [10] = 0.53 µg/ml, genetic background: Δrob
# [11] = 0.53 µg/ml, genetic background: ΔsoxS
# [12] = 1.1 µg/ml, genetic background: wild type
# [13] = 1.1 µg/ml, genetic background: ΔmarA
# [14] = 1.1 µg/ml, genetic background: Δrob
# [15] = 1.1 µg/ml, genetic background: ΔsoxS
# [16] = 2.1 µg/ml, genetic background: wild type
# [17] = 2.1 µg/ml, genetic background: ΔmarA
# [18] = 2.1 µg/ml, genetic background: Δrob
# [19] = 2.1 µg/ml, genetic background: ΔsoxS
# [20] = 4.2 µg/ml, genetic background: wild type
# [21] = 4.2 µg/ml, genetic background: ΔmarA
# [22] = 4.2 µg/ml, genetic background: Δrob
# [23] = 4.2 µg/ml, genetic background: ΔsoxS
compound,measurement,setting,value
Cc1onc(-c2ccccc2)c1C(=O)N[C@@H]1C(=O)N2[C@@H]1SC(C)(C)[C@@H]2C(=O)O [Oxacillin],promoter activity interaction Z-score,[1]; [8],0.053 ± 0.18
same,promoter activity interaction Z-score,[1]; [9],-0.268 ± 0.44
same,promoter activity interaction Z-score,[1]; [10],-0.0793 ± 0.23
same,promoter activity interaction Z-score,[1]; [11],-0.33 ± 0.59
same,promoter activity interaction Z-score,[1]; [12],0.196 ± 0.12
same,promoter activity interaction Z-score,[1]; [13],1.12 ± 0.86
same,promoter activity interaction Z-score,[1]; [14],0.498 ± 0.18
same,promoter activity interaction Z-score,[1]; [15],-0.172 ± 0.078
same,promoter activity interaction Z-score,[1]; [16],0.0571 ± 0.33
same,promoter activity interaction Z-score,[1]; [17],0.268 ± 0.39
same,promoter activity interaction Z-score,[1]; [18],-0.074 ± 0.13
same,promoter activity interaction Z-score,[1]; [19],0.181 ± 0.15
same,promoter activity interaction Z-score,[1]; [20],0.273 ± 0.22
same,promoter activity interaction Z-score,[1]; [21],0.585 ± 0.21
same,promoter activity interaction Z-score,[1]; [22],0.529 ± 0.22
same,promoter activity interaction Z-score,[1]; [23],0.643 ± 0.31
same,promoter activity interaction Z-score,[2]; [8],-0.0416 ± 0.14
same,promoter activity interaction Z-score,[2]; [9],-0.145 ± 0.48
same,promoter activity interaction Z-score,[2]; [10],-0.0895 ± 0.14
same,promoter activity interaction Z-score,[2]; [11],0.143 ± 0.032
same,promoter activity interaction Z-score,[2]; [12],0.221 ± 0.0058
same,promoter activity interaction Z-score,[2]; [13],0.189 ± 0.3
same,promoter activity interaction Z-score,[2]; [14],0.0302 ± 0.28
same,promoter activity interaction Z-score,[2]; [15],0.214 ± 0.17
same,promoter activity interaction Z-score,[2]; [16],-0.151 ± 0.12
same,promoter activity interaction Z-score,[2]; [17],-0.0728 ± 0.16
same,promoter activity interaction Z-score,[2]; [18],0.0223 ± 0.02
same,promoter activity interaction Z-score,[2]; [19],0.133 ± 0.06
same,promoter activity interaction Z-score,[2]; [20],0.0879 ± 0.03
same,promoter activity interaction Z-score,[2]; [21],0.194 ± 0.076
same,promoter activity interaction Z-score,[2]; [22],-0.03 ± 0.043
same,promoter activity interaction Z-score,[2]; [23],0.211 ± 0.2
same,promoter activity interaction Z-score,[3]; [8],-0.0698 ± 0.15
same,promoter activity interaction Z-score,[3]; [9],-0.00609 ± 0.034
same,promoter activity interaction Z-score,[3]; [10],0.0977 ± 0.018
same,promoter activity interaction Z-score,[3]; [11],-0.311 ± 0.1
same,promoter activity interaction Z-score,[3]; [12],0.087 ± 0.12
same,promoter activity interaction Z-score,[3]; [13],0.0472 ± 0.028
same,promoter activity interaction Z-score,[3]; [14],-0.0746 ± 0.027
same,promoter activity interaction Z-score,[3]; [15],-0.46 ± 0.051
same,promoter activity interaction Z-score,[3]; [16],-0.222 ± 0.18
same,promoter activity interaction Z-score,[3]; [17],-0.0625 ± 0.059
same,promoter activity interaction Z-score,[3]; [18],-0.00193 ± 0.23
same,promoter activity interaction Z-score,[3]; [19],-0.245 ± 0.077
same,promoter activity interaction Z-score,[3]; [20],-0.192 ± 0.041
same,promoter activity interaction Z-score,[3]; [21],-0.163 ± 0.035
same,promoter activity interaction Z-score,[3]; [22],-0.112 ± 0.052
same,promoter activity interaction Z-score,[3]; [23],-0.2749 ± 0.002
same,promoter activity interaction Z-score,[4]; [8],0.23 ± 0.46
same,promoter activity interaction Z-score,[4]; [9],-0.204 ± 0.21
same,promoter activity interaction Z-score,[4]; [10],0.703 ± 0.91
same,promoter activity interaction Z-score,[4]; [11],0.0892 ± 0.53
same,promoter activity interaction Z-score,[4]; [12],0.678 ± 0.061
same,promoter activity interaction Z-score,[4]; [13],0.797 ± 0.28
same,promoter activity interaction Z-score,[4]; [14],1.14 ± 0.72
same,promoter activity interaction Z-score,[4]; [15],-0.107 ± 0.53
same,promoter activity interaction Z-score,[4]; [16],0.461 ± 0.27
same,promoter activity interaction Z-score,[4]; [17],0.0383 ± 0.29
same,promoter activity interaction Z-score,[4]; [18],0.0292 ± 0.36
same,promoter activity interaction Z-score,[4]; [19],0.0474 ± 0.046
same,promoter activity interaction Z-score,[4]; [20],1.42 ± 0.14
same,promoter activity interaction Z-score,[4]; [21],1.05 ± 0.48
same,promoter activity interaction Z-score,[4]; [22],0.898 ± 0.69
same,promoter activity interaction Z-score,[4]; [23],0.846 ± 0.19
same,promoter activity interaction Z-score,[5]; [8],0.088 ± 0.58
same,promoter activity interaction Z-score,[5]; [9],-0.319 ± 0.36
same,promoter activity interaction Z-score,[5]; [10],0.652 ± 0.036
same,promoter activity interaction Z-score,[5]; [11],0.106 ± 0.47
same,promoter activity interaction Z-score,[5]; [12],0.612 ± 0.26
same,promoter activity interaction Z-score,[5]; [13],0.925 ± 0.46
same,promoter activity interaction Z-score,[5]; [14],0.609 ± 0.17
same,promoter activity interaction Z-score,[5]; [15],0.778 ± 0.55
same,promoter activity interaction Z-score,[5]; [16],0.467 ± 0.023
same,promoter activity interaction Z-score,[5]; [17],-0.206 ± 0.25
same,promoter activity interaction Z-score,[5]; [18],0.275 ± 0.38
same,promoter activity interaction Z-score,[5]; [19],0.757 ± 0.4
same,promoter activity interaction Z-score,[5]; [20],0.385 ± 0.34
same,promoter activity interaction Z-score,[5]; [21],1.01 ± 0.081
same,promoter activity interaction Z-score,[5]; [22],0.222 ± 0.11
same,promoter activity interaction Z-score,[5]; [23],1.08 ± 0.62
same,promoter activity interaction Z-score,[6]; [8],-0.0338 ± 0.24
same,promoter activity interaction Z-score,[6]; [9],-0.139 ± 0.028
same,promoter activity interaction Z-score,[6]; [10],-0.137 ± 0.026
same,promoter activity interaction Z-score,[6]; [11],0.0469 ± 0.46
same,promoter activity interaction Z-score,[6]; [12],0.0426 ± 0.12
same,promoter activity interaction Z-score,[6]; [13],0.0745 ± 0.03
same,promoter activity interaction Z-score,[6]; [14],-0.157 ± 0.17
same,promoter activity interaction Z-score,[6]; [15],-0.0373 ± 0.73
same,promoter activity interaction Z-score,[6]; [16],0.0115 ± 0.12
same,promoter activity interaction Z-score,[6]; [17],-0.148 ± 0.13
same,promoter activity interaction Z-score,[6]; [18],-0.0916 ± 0.13
same,promoter activity interaction Z-score,[6]; [19],0.0598 ± 0.27
same,promoter activity interaction Z-score,[6]; [20],-0.0461 ± 0.098
same,promoter activity interaction Z-score,[6]; [21],-0.0772 ± 0.096
same,promoter activity interaction Z-score,[6]; [22],-0.0369 ± 0.08
same,promoter activity interaction Z-score,[6]; [23],0.0279 ± 0.51
same,promoter activity interaction Z-score,[7]; [8],-0.367 ± 0.24
same,promoter activity interaction Z-score,[7]; [9],-0.79 ± 0.24
same,promoter activity interaction Z-score,[7]; [10],-0.414 ± 0.28
same,promoter activity interaction Z-score,[7]; [11],-0.864 ± 0.42
same,promoter activity interaction Z-score,[7]; [12],0.453 ± 0.31
same,promoter activity interaction Z-score,[7]; [13],0.956 ± 0.37
same,promoter activity interaction Z-score,[7]; [14],0.349 ± 0.2
same,promoter activity interaction Z-score,[7]; [15],-0.174 ± 0.0082
same,promoter activity interaction Z-score,[7]; [16],-0.798 ± 0.98
same,promoter activity interaction Z-score,[7]; [17],-0.615 ± 0.57
same,promoter activity interaction Z-score,[7]; [18],-0.016 ± 0.46
same,promoter activity interaction Z-score,[7]; [19],-0.0987 ± 0.39
same,promoter activity interaction Z-score,[7]; [20],-0.558 ± 0.11
same,promoter activity interaction Z-score,[7]; [21],-0.589 ± 0.39
same,promoter activity interaction Z-score,[7]; [22],-0.155 ± 0.7
same,promoter activity interaction Z-score,[7]; [23],-0.224 ± 1.2
